# Pf Dd2 growth – qHTS Primary assay for Inhibitors of Plasmodium falciparum Dd2 growth in vitro | P. falciparum Dd2 growth, SYBR Green, 72 h | Potency, µM (top dose mostly 28.9 µM), inactives show at the top dose activity, negative = inhibition, hits mostly inhibitors | 120,000 tested, 4.3% active | AID 1347417, 2020; active = well fitted inhibition curve with a large enough effect;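 also: plate controls were DMSO vehicle for no effect and reference drug for full effect; nearly all actives have a fitted effect of over 65% in size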
#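 Readout: SYBR Green fluorescence, 485 nm excitation, 535 nm emission, after ~16 h lysis at 37C. Before that, Dd2-infected red cells (2.5% hematocrit) grew 72 h with compound, 29 uM top final concentration.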
# The depositor's hits bear a star; i = inactive; [ ] = dose if it differs, or a comment. The sample as a whole holds a higher share of hits than the screen did. Potency is read from the fitted curve at half-maximal effect.
SMILES,Pf Dd2 growth
COC(=O)c1ccc(Cn2nnc3c(=O)[nH]c(C4CCCN(S(=O)(=O)c5ccccc5)C4)nc32)cc1 (stereo not given),-21.6%
COc1ccc(C(=O)N2CCN(c3cc(-c4ccccc4)[nH]n3)CC2)c(OC)c1,-12.8%
Cc1ccc(NC(=O)CSc2cn(CC(=O)N3CCCCCC3)c3ccccc23)cc1,-2.3%
COc1cc(CN2CCN(Cc3cnc(SC)nc3)CC2CCO)cc(OC)c1 (stereo not given),i
OC[C@]12CCCN[C@@H]1CCN(Cc1cccc(-c3ccccn3)c1)C2,i
CCOC(=O)c1c(C)oc2nc(C)nc(NCCc3ccc(C)cc3)c12,-9.9%
CCOc1ccc(-c2nnc(SCC(=O)c3ccccc3)n2-c2ccccc2)cc1,21.2%
COc1ccc(-n2nc(C(=O)N3CCN(c4cccc(C)c4)C(C)C3)c3c4ccccc4n(C)c3c2=O)cc1 (stereo not given),11.2µM*
CCC(Sc1nc2cc(OC)c(OC)cc2c2nc(-c3ccccc3)nn12)C(=O)Nc1cccc(C)c1 (stereo not given),-2.5%
CCOC(=O)c1cccc(NC(=O)c2cc3sccc3n2Cc2ccc(Cl)cc2)c1,11.2µM*
CCOC(=O)C1CCN(C(=O)c2ccc3c(=O)n4nc(Nc5ccccc5)sc4nc3c2)CC1,-17.9%
COCCNC(=O)c1ccc(OC2CCN(CCC(C)c3ccc(C)o3)CC2)c(Cl)c1 (stereo not given),4.47µM*
COC(=O)c1c(NC(=O)c2ccco2)c2cc(NC(C)CCn3cccn3)cnc2n1C (stereo not given),-28.3%
CCCCCC(=O)Nc1nc2c(s1)C[C@@H]1[C@](C)(CO)[C@H](O)CC[C@@]1(C)[C@@H]2CC(=O)NCc1cccnc1,i
Cc1ccc(C)c(NC(=O)CN2C(=O)C(C)(C)c3ccccc32)c1,9.7%
CNC(=O)Cn1nc(C2CCN(C(=O)c3cccc(F)c3)CC2)c2c1CCOC2,i[5.79 µM]
CC(C)c1ccccc1Oc1c(C(F)(F)F)oc2c(CN3CCN(C)CC3)c(O)ccc2c1=O,0.316µM*
CCC(=O)Nc1cc(C(=O)NCc2ccc(N3CCN(C)CC3)cc2)c2ccc(C)nc2c1,10µM*
CC1=C[C@@H](CNCc2ccccn2)[C@H](C(C)C)C[C@H]1Cc1nnc(-c2ccccc2F)o1,3.16µM*
CC(C)N1CC2CCC(C1)N2Cc1ccc(-c2ccsc2)cc1,11.2µM*
O=C1CC(c2ccccc2)N(Cc2ccc3[nH]ccc3c2)CCCCCN1 (stereo not given),7.94µM*
CCS(=O)(=O)N1C[C@@H](COC)[C@H](C(=O)NC)C1,29.2%
Cc1cccc(CCNC(=O)C2N(C(C)C)C(=O)C23CCCC3)c1 (stereo not given),-18.4%
COc1ccccc1Cc1nc(C2CC(=O)N(c3ccc(F)c(Cl)c3)C2)no1 (stereo not given),37.4%
CCn1ncc(N2CCCC(CC(=O)NC3CCN(Cc4ccccc4)CC3)C2)cc1=O (stereo not given),-12.6%
SMILES,Pf Dd2 growth
COc1ccc(S(=O)(=O)N2CCCCC2)cc1C(=O)Nc1cccc(C(F)(F)F)c1,i
COc1cccc(N2CCN(C(=O)C3CCCN(Cc4cccnc4)CCC(=O)NCC3)CC2)c1 (stereo not given),3.98µM*
FC1(F)C[C@@H](c2nc(C3CC3)no2)N(Cc2ccco2)C1,4.8%
O=S(=O)(c1ccc(F)c(F)c1)N1CCCC(Cn2c(C3CC3)nc3cccnc32)C1 (stereo not given),-26.5%
Cc1cccc(Cn2c(=O)n(Cc3ccccc3)c(=O)c3sc4ccccc4c32)c1,8.91µM*
CCN1C(=O)C2(CCN(S(=O)(=O)c3ccc(C)c(C)c3)CC2)c2ccccc21,i
O=C1COc2ccc(-c3ccsc3)nc2CN1Cc1ccccc1,-5.0%[44.1 µM]
O=C(NCc1ccco1)C1CC(=O)N(c2n[nH]c3ccccc23)C1 (stereo not given),-3.4%
O=C(CCC1N=C2c3ccccc3N=C(SCC(=O)NCCc3ccccc3)N2C1=O)NCc1ccc(F)cc1 (stereo not given),-19.4%
Clc1ccccc1C1Cn2cnc(-c3nc(-c4cccnc4)no3)c2CO1 (stereo not given),4.47µM*
O=C1CC(c2ccccc2)N(C(=O)CNC(=O)c2ccc3cc[nH]c3c2)CCCCCN1 (stereo not given),10µM*
CCCCN1C(=O)C(CC(=O)NC(C)C)Sc2ncccc21 (stereo not given),-8.9%
O=C(Cn1ccn2nc(-c3ccccc3)c(CO)c2c1=O)N1CCCCCC1,i
COc1nccnc1NC1CCN(C(=O)c2ccc3[nH]ccc3c2)CC1,6.7%[5.79 µM]
CCn1cc(S(=O)(=O)N2CCC(N3C(=O)[C@H](OC)[C@@H]3c3ccncc3)CC2)cn1,12.7%
CC(C)c1ccc(C(=O)N[C@H](C2CCNCC2)C2CC(O)C2)c(=O)n1C (stereo not given in full),-4.9%
COc1ccc(NC(=O)Cn2ccn3nc4c(c3c2=O)CCCCC4)cc1Cl,i
COc1ccc(CN2C=C(C(=O)OCc3noc(C)n3)C(C)=NS2(=O)=O)cc1,13.7%
COCC1CN(C)CC12CCN(Cc1ccncc1)CC2 (stereo not given),13.1%
COc1ccc(OC)c(NC(=O)Cn2c(-c3cnccn3)nc(C)c(CCO)c2=O)c1,-3.6%
Cc1ccc(NC(=O)CC2CCOCC2)cc1F,8.0%
COCCOc1cc(=O)n2c(c1C(=O)NCc1ccccc1OC)CCOCC2,-19.0%
O=C1CSC2(C(=O)N(Cc3cccc(F)c3)c3ccccc32)N1c1cccc(C(F)(F)F)c1 (stereo not given),-8.6%
CCC(=O)N1CCC(Oc2ccc(C(=O)N3CCOCC3)cn2)CC1,41.4%
CCCSCCCNC(=O)C1CCN(C(=O)c2cc3sccc3n2C)CC1,14.1µM*
SMILES,Pf Dd2 growth
COc1ccc(-c2cc(N3CCC(NC(=O)c4cc(F)ccc4Cl)CC3)n[nH]2)cc1,-11.1%
CCc1ccc(N2CC(c3noc(-c4sccc4C)n3)CC2=O)cc1 (stereo not given),20.7%
Cc1cc2cc(-c3c(C)noc3C)nc(N(C)C)c2o1,i
CC(C)(CC(=O)O)CC(=O)N[C@H]1C[C@H]2C(=O)Nc3ccc(/C=C/c4ccccc4)cc3C(=O)N2C1,25.8%
CSCC(=O)N[C@H]1CN(Cc2cn(CCO)nc2C)C[C@@H]1C1CC1,1.1%
Cc1cccc(NC(=O)c2c(NC(=O)c3ccco3)sc3c2CCC(C(C)(C)C)C3)c1 (stereo not given),7.08µM*
Cc1ccccc1CC(=O)N1CC(C(=O)NCCc2ccncc2)C2(CCOCC2)C1 (stereo not given),-15.9%
CN(C)C[C@@H]1CN(S(C)(=O)=O)C[C@H]1NC(=O)C1(C)CCOCC1,75.4%
Cn1c(C(=O)N2CCCC2)cc2c1CCN(Cc1ccccc1)C2,-5.6%
O=C1c2c(nc(CNc3cccc(F)c3)n2Cc2ccccc2)NCCN1CCN1CCOCC1,i
Cc1cc2nc(N(Cc3cccnc3)C(=O)c3ccc(Cl)s3)sc2cc1C,44.8%
CN1c2cc(C(=O)Nc3ccc(Br)cc3)ccc2C(=O)N2CCCCCC21 (stereo not given),-20.8%
CC(C)Cn1cncc1CN1CCC2(CC1)C(C(=O)O)CC(=O)N2C (stereo not given),19.5%
